Screens: PubChem, NMMLSC
The list is not random: actives were taken first. Their share in the collection is about 1.2%.
RGS7-Gao: regulators of human RGS7-Galphao interaction | Multiplexed bead flow cytometry, RGS7-Galphao binding; actives lie on both sides | 220,000 compounds, 0.35% hits | binding response (% of control), % at 10 µM; in the data active means binding response below about 49% or above about 150%; inconclusive means no clear call, values can overlap the other calls; inactive means in between;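 further: fluorescent Galphao held in activated GDP-AlF4 state binding bead-coupled RGS7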
Target sequence (P09471 whole entry, looked up): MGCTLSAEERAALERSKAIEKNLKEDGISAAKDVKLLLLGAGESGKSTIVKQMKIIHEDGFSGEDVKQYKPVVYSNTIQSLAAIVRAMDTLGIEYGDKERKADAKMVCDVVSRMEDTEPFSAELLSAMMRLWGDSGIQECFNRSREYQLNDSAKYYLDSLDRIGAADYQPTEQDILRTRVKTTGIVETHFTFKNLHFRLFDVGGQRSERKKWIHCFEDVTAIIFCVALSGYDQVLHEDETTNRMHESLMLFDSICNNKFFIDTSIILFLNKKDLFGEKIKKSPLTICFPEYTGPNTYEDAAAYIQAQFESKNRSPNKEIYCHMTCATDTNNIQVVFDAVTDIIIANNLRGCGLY
RGS8-Gao reg: regulators of human RGS8-Galphao interaction. multiplexed bead flow cytometry, RGS8-Galphao binding; actives lie on both sides. response (percent of control binding), % at 10 µM. 220,000 compounds, 0.34% hits; in the data active means response below about 60% or above about 140%; inactive means in between;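 further: Galphao activated as the GDP aluminium fluoride complex binding bead-coupled RGS8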
Avidin bead fluor: compound fluoresces at 488/530 nm on avidin beads; AID 1775; compound fluorescence 488/530 nm, flow cytometry; hits give high values; fluorescence (KMESF) at 10 µM; 220,000 compounds, 0.38% hits; in the data active means fluorescence above about 47
RGS4-Gao reg: human RGS4-Galphao interaction regulation; P09471; Multiplexed bead flow cytometry, RGS4-Galphao binding; actives lie on both sides; 220,000 compounds, 0.33% hits; binding response (% of control), % at 10 µM; AID 1415; in the data active means binding response below about 49% or above about 150%; inactive means in between;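 further: fluorescent Galphao activated with aluminum fluoride binding bead-coupled RGS4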
RGS16-Gao: RGS16-Galphao interaction regulator (human); 220,000 compounds, 0.38% hits; AID 1441; bead-based flow cytometry RGS16-Galphao binding, fluorescence; actives lie on both sides; binding response (% of control), % at 10 µM; O15492+P09471;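 further: Galphao activated by GDP with aluminum fluoride before binding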
Target sequence (O15492 whole entry, looked up): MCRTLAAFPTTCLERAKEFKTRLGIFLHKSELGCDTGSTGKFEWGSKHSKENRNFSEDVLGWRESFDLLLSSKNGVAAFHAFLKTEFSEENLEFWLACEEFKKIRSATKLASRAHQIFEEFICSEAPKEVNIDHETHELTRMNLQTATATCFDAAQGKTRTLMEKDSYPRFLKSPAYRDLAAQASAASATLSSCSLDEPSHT
Target sequence (P09471 whole entry, looked up): as the sequence (P09471 whole entry, looked up) above
GSH fluor: GSH bead compound fluorescence profile | fluorescence (KMESF) at 10 µM | GSH beads flow cytometry, compound fluorescence 488/530 nm; hits give high values | 190,000 compounds, 0.25% hits; in the data active means fluorescence above about 89;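 further: glutathione beads carrying GST-tagged Bcl family fusion proteins plus one bare bead set; values are compound well signal with DMSO vehicle wells as background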
RGS-Gao: regulators of human RGS4-Galphao interaction. shares compounds with RGS16-Gao. multiplexed bead flow cytometry, RGS–Galpha-o binding. RGS4–Galpha-o binding response, % at 10 µM. 1,600 compounds, 99% hits. AID 1504;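 further: fluorescently labeled Galpha-o bound to GDP with aluminium fluoride binding biotinylated RGS beads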
Biotin-avidin: interferes with biotinylated probe binding to avidin beads | streptavidin beads, fluorescein-biotin binding, flow cytometry | inhibition, % at 10 µM | shares compounds with RGS16-Gao | 1,700 tested, under 10 active;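 active means inhibition above 50%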;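 further: median green fluorescence of gated singlet beads compared with DMSO control wells; 0% = DMSO wells and 100% = complete loss of bead fluorescence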
RGS8-Gao confirm: RGS8-Galphao interaction regulation, single point confirmation; shares compounds with RGS16-Gao; bead-based flow cytometry RGS8-Galphao binding, fluorescence; actives lie on both sides; binding response (% of control), % at 10 µM; 1,700 compounds, 3% hits; AID 1836; in the data active means binding response below about 72% or above about 130%; inactive means in between;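 further: Galphao activated as GDP AlF4 complex before binding bead RGS8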
RGS7-Gao single: confirmation of regulators of human RGS7-Galphao interaction; shares compounds with RGS16-Gao; bead-based flow cytometry RGS7-Galphao binding; actives lie on both sides; response (percent of control binding), % at 10 µM; 1,700 compounds, 7.8% hits; in the data active means response below about 75% or above about 130%; inactive means in between;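 further: fluorescent Galphao activated with GDP and aluminum fluoride binding bead-coupled RGS7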
RGS16-Gao single: confirmation of regulators of human RGS16-Galphao interaction; response (% of control binding), % at 10 µM; shares compounds with RGS16-Gao; bead-based flow cytometry, RGS16-Galphao binding; actives lie on both sides; 1,700 compounds, 4% hits; in the data active means response below about 74% or above about 130%; inactive means in between;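 further: Galphao activated as the GDP aluminium fluoride complex binding bead-coupled RGS16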
RGS4-Gao single: RGS4-Galphao interaction regulation, single point confirmation; shares compounds with RGS16-Gao; RGS4-Galphao binding, multiplexed bead flow cytometry; actives lie on both sides; binding response (% of control), % at 10 µM; 1,700 compounds, 4% hits; AID 1840; in the data active means binding response below about 74% or above about 130%; inactive means in between
RGS19-Gao conf: confirmation of regulators of human RGS19-Galphao interaction; shares compounds with RGS16-Gao; bead-based flow cytometry RGS19-Galphao binding; actives lie on both sides; response (percent of control binding), % at 10 µM; 1,700 compounds, 5% hits; in the data active means response below about 50% or above about 160%; inactive means in between;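 further: 100% = no compound control and 0% = blank background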
* = called active by the depositor; ? = inconclusive; / = no result given; [ ] = another dose, or the depositor's remark. Unless noted, how the calls were made is not given here.

SMILES	RGS7-Gao	RGS8-Gao reg	Avidin bead fluor	RGS4-Gao reg	RGS16-Gao	GSH fluor	RGS-Gao	Biotin-avidin	RGS8-Gao confirm	RGS7-Gao single	RGS16-Gao single	RGS4-Gao single	RGS19-Gao conf
C/C(=N\NC(=O)Cc1cccn1C)c1cccs1	31.2*	29.5*	-2	34.2*	27.3	21	/	-1.3	102.4	103.8	102.0	103.7	106.1
CS(=O)(=O)Nc1nc2n(n1)C(c1ccccc1)CC(c1ccccc1)N2 (stereo unspecified)	?	99.9	10	101.4	99.2	/	/	/	/	/	/	/	/
COc1ccc(NC(=O)CC(NCCc2ccccc2)C(=O)O)c(OC)c1 (stereo unspecified)	99.1	101.0	23	99.5	100.5	13	/	/	/	/	/	/	/
CCOC(=O)/C(C#N)=C/Nc1cc(C(=O)OCC)cc2c(OC)c(OC)ccc12	?	16.9*	-1	-4.8*	-5.8*	/	/	-1.0	99.5	95.5	96.4	95.2	95.3
COc1ccc2c(CC(=O)OCC(=O)c3ccc(F)cc3)coc2c1	180.8*[activator]	98.5	102*	112.5	105.2	29	112.5*	-1.1	102.0	102.5	102.2	104.8	120.8
NS(=O)(=O)c1ccc(CNC(=O)/C=C/c2ccco2)cc1	?	94.5	8	97.9	97.0	/	/	-2.0	91.3	92.8	95.3	95.8	85.3
COc1cc(S(=O)(=O)N(Cc2ccccc2)CC2CCCO2)ccc1-n1cnnn1 (stereo unspecified)	101.6	85.8	5	95.0	48.2	27	/	/	/	/	/	/	/
O=C(CN1C(=O)NC2(CCCC2)C1=O)NCCC1=CCCCC1	29.1*	31.2*	14	37.3*	27.4	12	/	-1.1	100.7	98.1	100.6	98.5	98.2
CCOc1cc(/C=N/NC(=S)Nc2ccccc2C(F)(F)F)ccc1OCC(=O)N1CCOCC1	103.6	97.2	12	100.5	92.6	21	/	/	/	/	/	/	/
CN(C)C(=O)CSC1c2ccccc2C(=O)N1c1ccccc1 (stereo unspecified)	14.8*	9.1*	-2	22.9*	-8.4	26	/	-2.4	104.5	98.1	106.8	100.7	112.7
Cc1ccc(S(=O)(=O)NC(=O)Nc2ncc3c(n2)CC(c2ccco2)CC3=O)cc1 (stereo unspecified)	77.0	62.9	2	78.6	13.9*	8	78.6*	0.2	101.9	106.6	102.4	102.8	92.8
CSCC[C@H](NC(=O)COc1ccc(Cl)cc1)c1nc2ccccc2[nH]1	108.2	124.1	14	111.7	202.9*[activator]	18	111.7*	-2.7	102.0	98.1	97.9	98.6	108.1
CCOC(=O)c1c(NC(=O)COC(=O)c2ccccn2)sc2c1CCC2	90.2	87.3	8	92.1	51.7	10	/	/	/	/	/	/	/
Cc1cc(C)c(NC(=O)CN)c(C)c1	103.8	102.8	8	102.9	100.2	14	/	/	/	/	/	/	/
O=C(CSC(=S)N1CCCCC1)Nc1ncc2c(n1)CC(c1ccco1)CC2=O (stereo unspecified)	?	143.9*[activator]	7	181.0*[activator]	165.7	/	/	0.3	95.1	94.8	96.6	94.2	94.1
O=c1cc(-c2ccccc2Cl)oc2ccc([N+](=O)[O-])c(O)c12	96.5	100.6	11	96.2	102.8	19	/	/	/	/	/	/	/
Cc1ccsc1C1C2=C(CCCC2=O)Nc2ncnn21 (stereo unspecified)	99.3	102.2	14	98.8	101.6	25	/	/	/	/	/	/	/
O=C(NNS(=O)(=O)c1ccc(F)cc1)c1ccc(S(=O)(=O)N2CCCCC2)cc1	100.5	100.5	4	103.0	112.3	8	/	/	/	/	/	/	/
COc1ccc(CCCc2nnc(SCC(=O)Nc3nc(C)cs3)n2C)cc1	97.9	100.9	9	101.4	100.3	12	/	/	/	/	/	/	/
CCOc1cc(-c2nnc(-c3ccco3)o2)cc(OCC)c1OCC	156.1*[activator]	101.7	194*	119.4	96.5	35	119.4*	0.5	100.9	105.7	97.2	99.0	87.2
Cc1noc(C)c1S(=O)(=O)NC1CCN(Cc2ccccc2)CC1	106.0	120.5	5	108.0	183.0*[activator]	19	108.0*	/	/	/	/	/	/
Cc1ccc(N=Cc2nc(-c3ccc(C)cc3)oc2O)cc1	108.0	104.0	7	105.6	103.2	16	/	/	/	/	/	/	/
O=C(CSc1nnnn1C1CCCCC1)Nc1ccc(F)cc1	108.1	103.2	5	104.5	102.5	22	/	/	/	/	/	/	/
O=C(Nc1ccccc1Br)C1CCN(C(=O)Cc2ccccc2)CC1	96.8	89.8	6	96.9	21.0*	17	96.9*	0.9	106.0	105.0	109.0	102.6	109.7
Cc1ccc(N2CCN(CCc3nc4cc(NS(C)(=O)=O)ccc4n3C)CC2)cc1	120.3	147.1*[activator]	9	120.0	278.2	64	120.0*	-0.2	105.5	100.8	109.1	103.5	98.2
Cc1onc(-c2ccccc2)c1CNS(=O)(=O)c1ccccc1	?	98.3	3	99.8	95.8	/	/	/	/	/	/	/	/
Cc1oc(-c2ccccc2Cl)nc1CSc1nc2c(c(=O)[nH]1)CCC2	98.5	95.3	6	96.6	90.8	18	/	/	/	/	/	/	/
COc1ccc(CNC(=O)CN2CCN(S(=O)(=O)c3cccs3)CC2)cc1OC	100.0	99.7	24	100.1	100.0	13	/	/	/	/	/	/	/
COC(=O)C(C)(C)ONC(=O)Nc1ccccc1Cl	?	96.2	11	95.3	98.4	10	/	/	/	/	/	/	/
Cc1onc(-c2c(F)cccc2Cl)c1C(=O)NC(=S)NC1CCS(=O)(=O)C1 (stereo unspecified)	101.8	100.4	5	102.1	105.7	14	/	/	/	/	/	/	/
